Data reported in PubChem BioAssay (NCATS).
Records with an inconclusive call do not appear. Where a call stands in place of a potency, no number is given. Calls of active or inactive are those of the source. Calls follow the shape of the dose curve; as a rule, active = well fitted inhibition curve with a large enough effect; inconclusive = small, poorly fitted or top-dose-only effect; inactive = flat fitted curve, though single readings scatter.

Tests used:
Experiment in all cases: qHTS profiling for inhibitors of Plasmodium falciparum proliferation (AID 504749); also: nearly all actives have a fitted effect of over 60% in size
Settings in all cases: P. falciparum in erythrocytes, SYBR Green DNA, 72 h; series mostly up to 28.7 µM
CP325 = test system: CP325
Outline: (§1)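 Fluorescence of SYBR Green-bound parasite DNA, read at 485/535 nm, served as the growth measure. Infected erythrocytes were cultured with compound 72 h; artemisinin (0.29 uM) and DMSO wells defined the normalization range.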

CP329 = test system: CP329
Outline: as §1

CP335 = test system: CP335
Outline: as §1

DFO2036 = test system: DFO2036
Outline: as §1

DIV14 = test system: DIV14
Outline: as §1

DIV17 = test system: DIV17
Outline: as §1

DIV30 = test system: DIV30
Outline: as §1

Dd2 = test system: Dd2
Outline: as §1

ECU = test system: ECU
Outline: as §1

FAB9 = test system: FAB9
Outline: as §1
Potency is read from the fitted curve at half-maximal effect.

## Oc1cccc(O)c1
CP325
  Potency: inactive
CP329
  Potency: inactive
CP335
  Potency: inactive
DFO2036
  Potency: inactive
DIV14
  Potency: inactive
DIV17
  Potency: inactive
DIV30
  Potency: inactive
Dd2
  Potency: inactive
ECU
  Potency: inactive
FAB9
  Potency: inactive

## CC(C)(C)C(=O)NCCCC(=O)O
CP325
  Potency: inactive
CP329
  Potency: inactive
CP335
  Potency: inactive
DFO2036
  Potency: inactive
DIV14
  Potency: inactive
DIV17
  Potency: inactive
DIV30
  Potency: inactive
Dd2
  Potency: inactive
ECU
  Potency: inactive
FAB9
  Potency: inactive

## CC(=O)CCC(=O)O
CP325
  Potency: inactive
CP329
  Potency: inactive
CP335
  Potency: inactive
DFO2036
  Potency: inactive
DIV14
  Potency: inactive
DIV17
  Potency: inactive
DIV30
  Potency: inactive
Dd2
  Potency: inactive
ECU
  Potency: inactive
FAB9
  Potency: inactive

## Nc1nc2c(ncn2CCC(CO)CO)c(=O)[nH]1
CP325
  Potency: inactive
CP329
  Potency: inactive
CP335
  Potency: inactive
DFO2036
  Potency: inactive
DIV14
  Potency: inactive
DIV17
  Potency: inactive
DIV30
  Potency: inactive
Dd2
  Potency: inactive
ECU
  Potency: inactive
FAB9
  Potency: inactive

## C[C@](N)(Cc1ccc(O)cc1)C(=O)O
CP325
  Potency: inactive
CP329
  Potency: inactive
CP335
  Potency: inactive
DFO2036
  Potency: inactive
DIV14
  Potency: inactive
DIV17
  Potency: inactive
DIV30
  Potency: inactive
Dd2
  Potency: inactive
ECU
  Potency: inactive
FAB9
  Potency: inactive

## NS(=O)(=O)c1cc2c(cc1Cl)NC(CSCc1ccccc1)=NS2(=O)=O
CP325
  Potency: inactive
CP329
  Potency: inactive
CP335
  Potency: inactive
DFO2036
  Potency: inactive
DIV14
  Potency: inactive
DIV17
  Potency: inactive
DIV30
  Potency: inactive
Dd2
  Potency: inactive
ECU
  Potency: inactive
FAB9
  Potency: inactive

## CC1(C)OC(=O)NC1=O
CP325
  Potency: inactive
CP329
  Potency: inactive
CP335
  Potency: inactive
DFO2036
  Potency: inactive
DIV14
  Potency: inactive
DIV17
  Potency: inactive
DIV30
  Potency: inactive
Dd2
  Potency: inactive
ECU
  Potency: inactive
FAB9
  Potency: inactive

## CCCCCCCCCCCCOS(=O)(=O)O
CP325
  Potency: inactive
CP329
  Potency: inactive
CP335
  Potency: inactive
DFO2036
  Potency: inactive
DIV14
  Potency: inactive
DIV17
  Potency: inactive
DIV30
  Potency: inactive
Dd2
  Potency: inactive
ECU
  Potency: inactive
FAB9
  Potency: inactive

## COc1cc(C)c(Cc2cnc(N)nc2N)cc1OC
CP325
  Potency: inactive
CP329
  Potency: inactive
CP335
  Potency: inactive
DFO2036
  Potency: inactive
DIV14
  Potency: inactive
DIV17
  Potency: inactive
DIV30
  Potency: inactive
Dd2
  Potency: inactive
ECU
  Potency: 5.01 µM (active)
FAB9
  Potency: 5.62 µM (active)

## Cc1ncc(COP(=O)(O)O)c(C=O)c1O
CP325
  Potency: inactive
CP329
  Potency: inactive
CP335
  Potency: inactive
DFO2036
  Potency: inactive
DIV14
  Potency: inactive
DIV17
  Potency: inactive
DIV30
  Potency: inactive
Dd2
  Potency: inactive
ECU
  Potency: inactive
FAB9
  Potency: inactive

## CC(O)CN(CCN(CC(C)O)CC(C)O)CC(C)O (stereo not drawn)
CP325
  Potency: inactive
CP329
  Potency: inactive
CP335
  Potency: inactive
DFO2036
  Potency: inactive
DIV14
  Potency: inactive
DIV17
  Potency: inactive
DIV30
  Potency: inactive
Dd2
  Potency: inactive
ECU
  Potency: inactive
FAB9
  Potency: inactive

## C=Cc1c(C)c2cc3[nH]c(cc4nc(cc5nc(cc1[nH]2)C(C)=C5CCC(=O)O)C(CCC(=O)O)=C4C)c(C)c3C=C
CP325
  Potency: inactive
CP329
  Potency: inactive
CP335
  Potency: inactive
DFO2036
  Potency: inactive
DIV14
  Potency: inactive
DIV17
  Potency: inactive
DIV30
  Potency: inactive
Dd2
  Potency: inactive
ECU
  Potency: inactive
FAB9
  Potency: inactive

## C[C@@H]1CN(c2c(F)c(F)c3c(=O)c(C(=O)O)cn(C4CC4)c3c2F)C[C@H](C)N1
CP325
  Potency: inactive
CP329
  Potency: inactive
CP335
  Potency: inactive
DFO2036
  Potency: inactive
DIV14
  Potency: inactive
DIV17
  Potency: inactive
DIV30
  Potency: inactive
Dd2
  Potency: inactive
ECU
  Potency: inactive
FAB9
  Potency: inactive

## NC(=O)NC(=O)Cc1ccccc1
CP325
  Potency: inactive
CP329
  Potency: inactive
CP335
  Potency: inactive
DFO2036
  Potency: inactive
DIV14
  Potency: inactive
DIV17
  Potency: inactive
DIV30
  Potency: inactive
Dd2
  Potency: inactive
ECU
  Potency: inactive
FAB9
  Potency: inactive

## COc1cc(C(=O)N2CCOCC2)cc(OC)c1OC
CP325
  Potency: inactive
CP329
  Potency: inactive
CP335
  Potency: inactive
DFO2036
  Potency: inactive
DIV14
  Potency: inactive
DIV17
  Potency: inactive
DIV30
  Potency: inactive
Dd2
  Potency: inactive
ECU
  Potency: inactive
FAB9
  Potency: inactive

## CC1(C)CO[C@@H](CC(=O)O)CN1
CP325
  Potency: inactive
CP329
  Potency: inactive
CP335
  Potency: inactive
DFO2036
  Potency: inactive
DIV14
  Potency: inactive
DIV17
  Potency: inactive
DIV30
  Potency: inactive
Dd2
  Potency: inactive
ECU
  Potency: inactive
FAB9
  Potency: inactive

## CC(C)(C)NCC(O)COc1ccc(NC(=O)NC2CCCCC2)cc1 (stereo not drawn)
CP325
  Potency: inactive
CP329
  Potency: inactive
CP335
  Potency: inactive
DFO2036
  Potency: inactive
DIV14
  Potency: inactive
DIV17
  Potency: inactive
DIV30
  Potency: inactive
Dd2
  Potency: inactive
ECU
  Potency: inactive
FAB9
  Potency: inactive

## NC1CCN(c2cccc(Cl)n2)CC1
CP325
  Potency: inactive
CP329
  Potency: inactive
CP335
  Potency: inactive
DFO2036
  Potency: inactive
DIV30
  Potency: inactive
ECU
  Potency: inactive
FAB9
  Potency: inactive

## Nc1ccc(S(=O)(=O)Nc2ccccc2)cc1
CP325
  Potency: inactive
CP329
  Potency: inactive
CP335
  Potency: inactive
DFO2036
  Potency: inactive
DIV14
  Potency: inactive
DIV17
  Potency: inactive
DIV30
  Potency: inactive
Dd2
  Potency: inactive
ECU
  Potency: inactive
FAB9
  Potency: inactive

## Cc1cc(O)cc2c1O[C@](C)(CCC[C@H](C)CCC[C@H](C)CCCC(C)C)CC2
CP325
  Potency: inactive
CP329
  Potency: inactive
CP335
  Potency: inactive
DFO2036
  Potency: inactive
DIV14
  Potency: inactive
DIV17
  Potency: inactive
DIV30
  Potency: inactive
Dd2
  Potency: inactive
ECU
  Potency: inactive
FAB9
  Potency: inactive

## Cc1c(Cl)cccc1Nc1ccccc1C(=O)O
CP325
  Potency: inactive
CP329
  Potency: inactive
CP335
  Potency: inactive
DFO2036
  Potency: inactive
DIV14
  Potency: inactive
DIV17
  Potency: inactive
DIV30
  Potency: inactive
Dd2
  Potency: inactive
ECU
  Potency: inactive
FAB9
  Potency: inactive

## CCCCOc1cc(C(=O)OCCN(CC)CC)ccc1N
CP325
  Potency: inactive
CP329
  Potency: inactive
CP335
  Potency: inactive
DFO2036
  Potency: inactive
DIV14
  Potency: inactive
DIV17
  Potency: inactive
DIV30
  Potency: inactive
Dd2
  Potency: inactive
ECU
  Potency: inactive
FAB9
  Potency: inactive

## CCCCc1ncc(/C=C(\Cc2cccs2)C(=O)O)n1Cc1ccc(C(=O)O)cc1
CP325
  Potency: inactive
CP329
  Potency: inactive
CP335
  Potency: inactive
DFO2036
  Potency: inactive
DIV14
  Potency: inactive
DIV17
  Potency: inactive
DIV30
  Potency: inactive
Dd2
  Potency: inactive
ECU
  Potency: inactive
FAB9
  Potency: inactive

## COc1ccc(Cl)cc1C(=O)NCCc1ccc(S(=O)(=O)NC(=O)NC2CCCCC2)cc1
CP325
  Potency: inactive
CP329
  Potency: inactive
CP335
  Potency: inactive
DFO2036
  Potency: inactive
DIV14
  Potency: inactive
DIV17
  Potency: inactive
DIV30
  Potency: inactive
Dd2
  Potency: inactive
FAB9
  Potency: inactive

## CC(=O)c1ccc2c(c1)N(CCCN(C)C)c1ccccc1S2
CP325
  Potency: inactive
CP329
  Potency: inactive
CP335
  Potency: inactive
DFO2036
  Potency: inactive
DIV30
  Potency: inactive
ECU
  Potency: inactive
FAB9
  Potency: inactive
